Measurements: PubChem BioAssay AID1347419 (Sanford-Burnham Center for Chemical Genomics, 2020)
Hit rate of the full screen: of about 99,000 compounds, about 820 (0.83%) were called active.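 Rule for the calls: active = Z-score of -3 or lower, scaled per plate to the spread of control and sample wells; inactive = z-score above -3.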 Many of the other results were omitted from the sample, so actives are more common in it than they were.

Each compound was assayed against Protein-tyrosine kinase 2-beta (Homo sapiens) (UniProt Q14289) (assay: Pyk2 FERM oligomerization blockers – Q293 cells, FERM NanoBiT luminescence, HTS, primary screen (AID 1347419;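 note: the deposit names both 25 µM and 10 µM; negative z-score means lost luminescence so less FERM oligomerization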)). Details: active compounds read low.
Sequence of Protein-tyrosine kinase 2-beta (Homo sapiens) (Q14289 whole entry, looked up): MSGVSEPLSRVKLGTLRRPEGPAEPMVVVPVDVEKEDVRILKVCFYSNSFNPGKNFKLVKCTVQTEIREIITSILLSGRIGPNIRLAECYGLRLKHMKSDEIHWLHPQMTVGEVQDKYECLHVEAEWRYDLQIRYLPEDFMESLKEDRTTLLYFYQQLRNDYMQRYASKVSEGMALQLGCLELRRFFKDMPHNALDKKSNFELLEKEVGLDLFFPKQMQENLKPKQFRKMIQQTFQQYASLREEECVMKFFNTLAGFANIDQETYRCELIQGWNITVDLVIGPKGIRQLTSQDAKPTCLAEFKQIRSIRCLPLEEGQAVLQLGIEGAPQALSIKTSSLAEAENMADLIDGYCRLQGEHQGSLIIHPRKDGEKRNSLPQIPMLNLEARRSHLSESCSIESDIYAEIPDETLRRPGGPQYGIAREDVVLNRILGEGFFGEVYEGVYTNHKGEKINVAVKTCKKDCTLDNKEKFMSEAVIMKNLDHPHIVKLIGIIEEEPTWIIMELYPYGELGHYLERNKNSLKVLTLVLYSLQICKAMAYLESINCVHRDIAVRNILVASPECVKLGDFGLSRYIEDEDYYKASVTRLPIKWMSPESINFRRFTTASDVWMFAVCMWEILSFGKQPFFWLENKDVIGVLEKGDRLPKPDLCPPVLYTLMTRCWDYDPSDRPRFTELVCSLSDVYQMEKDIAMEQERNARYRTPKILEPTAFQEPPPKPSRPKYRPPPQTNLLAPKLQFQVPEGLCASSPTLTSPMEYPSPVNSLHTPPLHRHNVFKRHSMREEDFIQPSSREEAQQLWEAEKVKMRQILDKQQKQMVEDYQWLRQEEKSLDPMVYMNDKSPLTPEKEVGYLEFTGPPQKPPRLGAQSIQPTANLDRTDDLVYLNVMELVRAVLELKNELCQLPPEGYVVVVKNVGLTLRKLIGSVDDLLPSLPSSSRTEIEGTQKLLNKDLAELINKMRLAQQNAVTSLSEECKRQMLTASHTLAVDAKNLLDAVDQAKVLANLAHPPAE
Set-up: dose or concentration left out as unconfirmed

SMILES	z-score
COC(=O)c1sccc1NC(=O)c1cc(OC)c(OC)c(OC)c1	-0.79 (inactive)
CCOc1ccc(/C=N/OCC(=O)NCc2cccs2)cc1	0.26 (inactive)
O=C(Nc1ccccc1N1CCN(C(=O)c2ccccc2)CC1)c1ccc2c(c1)OCO2	-3.44 (active)
CNC(=O)c1ccsc1NC(=O)c1ccc(S(=O)(=O)N2CCOCC2)cc1	-1 (inactive)
CC(C)(C)n1nnnc1C(c1ccc(F)cc1)N1CCN(Cc2ccc3c(c2)OCO3)CC1 (stereo not drawn)	-0.6 (inactive)
O=c1oc2cc(O)ccc2cc1-c1ccc(F)cc1	-0.5 (inactive)
CN(C)c1ccc(/C=C2\NC(=S)N(Cc3ccccc3)C2=O)cc1	-3.38 (active)
CCOc1cc(-c2cc(-c3ccc(OC)cc3)nc(N)c2C#N)ccc1O	-3.73 (active)
Cc1ccc(NC(=O)NC(=O)CSc2nnc(-c3ccc(OC(F)F)cc3)n2N)c(C)c1	-0.1 (inactive)
CCCCC(=O)Nc1ccc2c(c1)OCCO2	-0.26 (inactive)
COc1ccc(S(=O)(=O)N2CCCCC2)cc1Br	-0.87 (inactive)
Cc1cccc(C(=O)c2cccc(C)c2)c1	0.43 (inactive)
Cc1cccc(N2CCN(C(c3ccc(N(C)C)cc3)c3nnnn3C(C)(C)C)CC2)c1C (stereo not drawn)	0.72 (inactive)
N#Cc1c(NC(=O)CCCN2C(=O)c3ccccc3C2=O)oc(-c2ccccc2)c1-c1ccccc1	-3.57 (active)
CCn1c(/C=C/Nc2ccccc2)[n+](CC)c2ccc(C(=O)OCC(F)(F)F)cc21	1.39 (inactive)
Cc1ccc(C(C)NC(=O)Cn2nc(C)c([N+](=O)[O-])c2C)cc1 (stereo not drawn)	0.63 (inactive)
Cc1cc(OCCN2CCCC2)cc(C(C)C)c1	1.27 (inactive)
COc1ccc(S(=O)(=O)Nc2ccc(S(=O)(=O)N3CCCCC3)cc2)cc1OC	-1.09 (inactive)
CCCn1nc(NS(=O)(=O)c2ccccc2)c2cc3cc(C)ccc3nc21	-0.3 (inactive)
CCCCNC(=O)CCn1c(=O)c2ccccc2n(Cc2cc(C)ccc2C)c1=O	1.04 (inactive)
CCOC(=O)CNC(=O)CSc1nnnn1-c1cc(C)ccc1C	-0.31 (inactive)
CC(C)(C)NC(=O)c1cccc(NC(=O)Cc2ccc(Br)cc2)c1	-0.17 (inactive)
C=CCOC(=O)C1=C(C)NC(SCC(=O)OCC)=C(C#N)C1c1ccc(C)cc1 (stereo not drawn)	-1.05 (inactive)
CC(=O)Nc1ccc(SCC(=O)Nc2ccccc2Oc2ccccc2)cc1	-1.74 (inactive)

SMILES	z-score
CCN(CC)CC(=O)c1c[nH]c2ccc(OC)cc12	-0.09 (inactive)
CCCOc1ccc(Cn2ccnc2)cc1[N+](=O)[O-]	1.5 (inactive)
Cc1c(/C=N/N2C(=O)C3C4C=CC(C4)C3C2=O)c2ccccc2n1C (stereo not drawn)	0.37 (inactive)
COC(=O)c1cc(C(=O)CSc2nc(C)cc(C)n2)ccc1O	-0.22 (inactive)
S=C1Nc2cc(Cl)ccc2Sc2ccccc21	-0.5 (inactive)
COc1ccc(-c2nn3c(-c4ccccc4)nnc3s2)cc1OC	-1.25 (inactive)
CC(=O)Nn1cc2c(=O)n(C)c(=O)n(C)c2c1	1.08 (inactive)
CCCC(=O)N1c2ccccc2NC2=C(C(=O)CCC2)C1c1ccc(F)cc1 (stereo not drawn)	-0.82 (inactive)
COc1cccc(C(=O)Nc2cc3c(cc2Br)OCCCO3)c1	0.23 (inactive)
COC(=O)c1cc(NC(=O)Cc2ccccc2[N+](=O)[O-])ccc1Cl	-0.53 (inactive)
Cc1nn(CC(=O)Nc2ccc(N(C)C)cc2)c(C)c1[N+](=O)[O-]	-0.87 (inactive)
COc1ccc(-c2nn(-c3ccccc3)cc2C(=O)Nc2nccs2)cc1OC	-3.32 (active)
COc1cc(-c2cc(C(=O)OCC(=O)Nc3ccc4c(c3)OCO4)c3ccccc3n2)cc(OC)c1OC	-0.31 (inactive)
C/C(=N\N=C(N)N)c1ccc(Cl)cc1	-0.37 (inactive)
Cc1ccc(Nc2nnc(SCC(=O)c3cc4ccccc4o3)s2)cc1C	-0.02 (inactive)
CCOC(=O)c1c(NC(=O)C2CCN(S(=O)(=O)c3ccc(Cl)cc3)CC2)sc2c1CCCC2	0.49 (inactive)
C=CCNC(=O)c1ccccc1NC(=O)c1ccc(Cl)c(S(=O)(=O)Nc2cccc(C)c2C)c1	-3.05 (active)
CC1(C)C/C(=C(/C#N)C(N)=O)CCO1	-3.62 (active)
COc1ccc(-c2cc(C(F)(F)F)nc(NCc3cccnc3)n2)cc1	-3.51 (active)
O=C(Nc1ccccc1)c1ccc2c(c1)OCO2	1.34 (inactive)
CC(=C/c1ccccc1)/C=N/NC(=O)c1cc(C)oc1C	-0.05 (inactive)
CCOC(=O)c1ccc(N/C(=N/S(=O)(=O)c2ccccc2)c2ccccc2)cc1	-1.09 (inactive)
Cc1nn(-c2ccccc2)c(C)c1/C=C/C(=O)OC(C)C(N)=O (stereo not drawn)	0.82 (inactive)
O=C(COC(=O)c1ccccc1SCC(=O)NC1CCCCC1)NC1CCCCC1	1.77 (inactive)

SMILES	z-score
CCOC(=O)C1=C(C)NC(C)=C(C(=O)OCC)C1c1ccccn1	1.06 (inactive)
O=C(Cc1c[nH]c2ccccc12)N/N=C/c1cccc(F)c1	-0.81 (inactive)
CC(C)C(=O)Nc1ccc2c3c(cccc13)CC2	-0.27 (inactive)
CCOc1ccc(NC(=S)NC(=O)/C=C/c2ccc(OC)cc2)c([N+](=O)[O-])c1	0.72 (inactive)
CCC(C)(C)n1nnnc1C(c1ccccc1OC)N1CCSCC1 (stereo not drawn)	-0.08 (inactive)
Cc1nonc1C(=O)N/N=C/c1ccc(O)cc1	0.67 (inactive)
CCOC(=O)CC(=O)CSc1nc(-c2ccccc2)cc(-c2ccc(Cl)cc2)c1C#N	-0.86 (inactive)
CC(C)(C)C1CCC(=NNC(=O)c2cc(-c3ccccc3)n[nH]2)CC1 (stereo not drawn)	0.56 (inactive)
CCOC(=O)c1cc2cc(-c3c(C(=O)OCC)oc4cc(O)cc(O)c4c3=O)ccc2o1	-3.6 (active)
CC1(C)Cc2cccc(OCC(=O)N3CCN(c4ccc([N+](=O)[O-])cc4)CC3)c2O1	-1.19 (inactive)
COC(=O)c1cn(-c2ccccc2)nc1-c1cccnc1	-0.5 (inactive)
Cc1ccc(C(=O)COC(=O)c2cccc(N3C(=O)c4c(C)nc5ccccc5c4C3=O)c2)cc1C	0.74 (inactive)
COc1ccc(Br)cc1CN(C)CC(=O)Nc1cc([N+](=O)[O-])ccc1OC	-1.86 (inactive)
Cc1ccc(N(Cc2ccc(C(=O)Nc3ccccc3C(=O)NCc3ccco3)cc2)S(C)(=O)=O)cc1C	-3.96 (active)
COC(=O)c1cn(CC(=O)NCc2cccs2)c2ccccc12	-0.4 (inactive)
COCCCNC(=O)CNC(=S)N(Cc1cc(OC)c(OC)c(OC)c1)C1CCCC1	0.81 (inactive)
CCc1ccc(Oc2coc3cc(OC(=O)c4cc5ccccc5oc4=O)ccc3c2=O)cc1	-2.06 (inactive)
CC(=O)c1c(O)cc2n(c1=O)-c1ccc(Cl)cc1C2(C)C	-0.76 (inactive)
N#Cc1c(N)nc2c3c(sc(=N)c2c1N)NC(=O)CC3c1ccccc1Cl (stereo not drawn)	-3.47 (active)
OC(COCc1ccco1)CN1CCN(c2ccccc2)CC1 (stereo not drawn)	1 (inactive)
COc1ccc(N(CC(=O)N/N=C/c2cccc3c2OCCO3)S(=O)(=O)c2ccc(NC(C)=O)cc2)cc1	-3.71 (active)
Fc1ccccc1C(c1nnnn1Cc1ccc2c(c1)OCO2)N1CCN(Cc2ccccc2)CC1 (stereo not drawn)	-3.73 (active)
Cc1cc(C)c2[nH]c(=O)c(C(c3nnnn3Cc3ccc4c(c3)OCO4)N3CCCC3)cc2c1 (stereo not drawn)	0.33 (inactive)
O=C(CNCc1ccc(F)cc1)Nc1ccccc1-c1ccccc1	-0.24 (inactive)

SMILES	z-score
Cc1cccc(NC(=O)COc2ccccc2C)n1	0.47 (inactive)
Brc1ccc(-c2nnc(-c3ccccc3)o2)o1	-0.77 (inactive)
CC(NC(=O)COC(=O)C1CCN(S(=O)(=O)c2ccccc2C(F)(F)F)CC1)c1ccccc1 (stereo not drawn)	-0.04 (inactive)
CCOC(=O)c1c(-c2ccc(C)cc2C)csc1NC(=O)CSc1nnnn1C	-3.44 (active)
O=c1c(Cl)c(NCc2ccc(F)cc2Cl)cnn1C12CC3CC(CC(C3)C1)C2	0.24 (inactive)
CC1(c2cccc([N+](=O)[O-])c2)CC(C)(C)N(C(=O)c2ccccc2)c2ccccc21 (stereo not drawn)	-0.67 (inactive)
COC(=O)c1ccc(C(=O)Nc2cc(Cl)ccc2Cl)cc1NC(=O)c1ccccc1C	0.09 (inactive)
CC(C)Nc1nnc(SCC(=O)c2c[nH]c3ccccc23)s1	0.14 (inactive)
O=C(CCN1C(=O)c2ccccc2C1=O)Nc1ccncc1	0.81 (inactive)
COc1ccc(-c2ccc(Nc3ccc(S(=O)(=O)N4CCCC4)cc3)nn2)cc1OC	-3.54 (active)
Cc1ccc(S(=O)(=O)N(CC(=O)N/N=C/c2ccc(F)cc2)c2cccc3cccnc23)cc1	-0.75 (inactive)
COC(=O)C1=NNC2(c3ccc(C)cc3)C(=O)N(c3cccc(C)c3C)C(=O)C12 (stereo not drawn)	-0.49 (inactive)
CC1CCN(C(=S)NC2CC3CCC2C3)CC1 (stereo not drawn)	-0.08 (inactive)
CCc1ccc(C2N3CC4([N+](=O)[O-])CN2CC([N+](=O)[O-])(C3)C4(C)C)cc1 (stereo not drawn)	0.28 (inactive)
CN1/C(=c2/s/c(=C3/C(=O)N(c4ccccc4)NC3=Nc3ccccc3)n(C)c2=O)C(C)(C)c2ccccc21	-3.22 (active)
CCNC(=S)N1CCN(c2ncccn2)CC1	0.25 (inactive)
CC(=O)Cc1nsc(NC(=O)c2ccc(COc3ccc(C)cc3)o2)n1	-0.45 (inactive)
CC1=NN(Cc2ccccc2)C(=O)/C1=C/c1ccc(N(C)C)cc1	-1.29 (inactive)
COc1ccc(S(=O)(=O)N(C)CC(=O)Nc2ccc3c(c2)OCCO3)cc1OC	0.96 (inactive)
O=C(Nc1ccccc1)c1cc2ccccc2[nH]1	0.86 (inactive)
C=CCn1c(CSc2nc3ccccc3s2)nnc1SCC(=O)NCc1ccco1	0.84 (inactive)
